The supplement of paper PMC10037445
The full ranking holds about 2,900 compounds; the median of “NF-kB SEAP reporter activity, fold change vs agonist alone” is about 0.99, and the highest 2% start at about 2.6. Shown is part of a subset that was picked to be rich in the highest values.

How the values were obtained:
RAW-Dual [1] = assay: NF-kB SEAP reporter activity, fold change vs agonist alone; cytotoxicity flag (confluency mask): not cytotoxic; higher = enhanced NF-kB activity
Summary of the method: (§1)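 Reporter activity is given as fold change relative to agonist-alone wells. To measure it, 50 nL of library stock was pin-tooled onto RAW-Dual macrophages (50,000 cells/well, DMEM, 384-well plates), a PRR agonist followed 1 h later, and cells stayed at 37 °C, 5% CO2. Twenty hours on, supernatant was assayed for IRF (QuantiLuc luminescence) and NF-κB (QuantiBlue, 620 nm absorbance), and wells under 70% of agonist-control IncuCyte confluency in both mask sets were marked cytotoxic.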

RAW-Dual [2] = assay: NF-kB SEAP reporter activity, fold change vs agonist alone; higher = enhanced NF-kB activity
Summary of the method: as §1

RAW-Dual [3] = assay: NF-kB SEAP reporter activity, fold change vs agonist alone; cytotoxicity flag (confluency mask): cytotoxic (confluency <70% of control); higher = enhanced NF-kB activity
Summary of the method: as §1

[4] = agonist: ODN 1826 (TLR9) 0.5 ug/mL
[5] = agonist: Pam2CSK4 (TLR2/6) 0.1 ug/mL
[6] = agonist: Pam3CSK4 (TLR2/1) 0.1 ug/mL
[7] = library stock concentration (final ~1000-fold dilution): 10 mM, cytotoxicity flag (confluency mask): not cytotoxic, agonist: Imiquimod (TLR7) […]
[8] = library stock concentration (final ~1000-fold dilution): 10 mM, cytotoxicity flag (confluency mask): not cytotoxic, agonist: MPLA (TLR4) […]
[9] = library stock concentration (final ~1000-fold dilution): 10 mM, cytotoxicity flag (confluency mask): cytotoxic (confluency <70% of control), agonist: Imiquimod (TLR7) […]
[10] = library stock concentration (final ~1000-fold dilution): 10 mM, cytotoxicity flag (confluency mask): cytotoxic (confluency <70% of control), agonist: MPLA (TLR4) […]

CCOC(=O)C1=CC(OC(CC)CC)C(NC(C)=O)C(N)C1 (centres undefined) (library stock concentration (final ~1000-fold dilution): 2 mM)
NF-kB SEAP reporter activity (RAW-Dual [1]; agonist: LPS (TLR4) 0.1 ug/mL): 1.17
NF-kB SEAP reporter activity (RAW-Dual [1]; [4]): 1.08
NF-kB SEAP reporter activity (RAW-Dual [1]; [5]): 1.16
NF-kB SEAP reporter activity (RAW-Dual [1]; [6]): 1.11

CCOC(=O)C1=CC(OC(CC)CC)C(NC(C)=O)C(N)C1 (centres undefined)
NF-kB SEAP reporter activity (RAW-Dual [2]; library stock concentration (final ~1000-fold dilution): 2 mM, cytotoxicity flag (confluency mask): not cytotoxic, agonist: Imiquimod (TLR7) […]): 0.848
NF-kB SEAP reporter activity (RAW-Dual [2]; library stock concentration (final ~1000-fold dilution): 2 mM, cytotoxicity flag (confluency mask): not cytotoxic, agonist: MPLA (TLR4) […]): 1.03

N#Cc1cnc(Nc2cc(NCC3CNCCO3)c(C(F)(F)F)cn2)cn1 (centres undefined)
NF-kB SEAP reporter activity (RAW-Dual [2]; [7]): 1.66
NF-kB SEAP reporter activity (RAW-Dual [2]; [8]): 0.936

N#Cc1cnc(Nc2cc(NCC3CNCCO3)c(C(F)(F)F)cn2)cn1 (centres undefined) (library stock concentration (final ~1000-fold dilution): 10 mM)
NF-kB SEAP reporter activity (RAW-Dual [1]; agonist: LPS (TLR4) 0.1 ug/mL): 1.37
NF-kB SEAP reporter activity (RAW-Dual [1]; [4]): 1.25
NF-kB SEAP reporter activity (RAW-Dual [1]; [5]): 1.34
NF-kB SEAP reporter activity (RAW-Dual [1]; [6]): 1.5

COc1ccc2cc(-c3[nH]c(-c4ccc(S(C)=O)cc4)nc3-c3ccncc3)ccc2c1 (centres undefined)
NF-kB SEAP reporter activity (RAW-Dual [2]; [7]): 1.81
NF-kB SEAP reporter activity (RAW-Dual [2]; [8]): 2.57

CS(=O)c1ccc(-c2nc(-c3ccc(F)cc3)c(-c3ccncc3)[nH]2)cc1 (centres undefined) (library stock concentration (final ~1000-fold dilution): 10 mM)
NF-kB SEAP reporter activity (RAW-Dual [1]; agonist: LPS (TLR4) 0.1 ug/mL): 2.27
NF-kB SEAP reporter activity (RAW-Dual [1]; [4]): 0.762
NF-kB SEAP reporter activity (RAW-Dual [1]; [5]): 0.716
NF-kB SEAP reporter activity (RAW-Dual [1]; [6]): 1.02

CS(=O)c1ccc(-c2nc(-c3ccc(F)cc3)c(-c3ccncc3)[nH]2)cc1 (centres undefined)
NF-kB SEAP reporter activity (RAW-Dual [2]; [7]): 1.52
NF-kB SEAP reporter activity (RAW-Dual [2]; [8]): 1.61

COc1ccc2cc(-c3[nH]c(-c4ccc(S(C)=O)cc4)nc3-c3ccncc3)ccc2c1 (centres undefined) (library stock concentration (final ~1000-fold dilution): 10 mM)
NF-kB SEAP reporter activity (RAW-Dual [1]; agonist: LPS (TLR4) 0.1 ug/mL): 3.42
NF-kB SEAP reporter activity (RAW-Dual [1]; [4]): 2.22
NF-kB SEAP reporter activity (RAW-Dual [1]; [5]): 1.74
NF-kB SEAP reporter activity (RAW-Dual [1]; [6]): 2.04

CCS(=O)(=O)N1CCN(c2ccc(Nc3ncc(C(N)=O)c(NC4CC4)n3)cc2)CC1.Cl
NF-kB SEAP reporter activity (RAW-Dual [2]; [9]): 0.23
NF-kB SEAP reporter activity (RAW-Dual [2]; [10]): 0.398

CCS(=O)(=O)N1CCN(c2ccc(Nc3ncc(C(N)=O)c(NC4CC4)n3)cc2)CC1.Cl (library stock concentration (final ~1000-fold dilution): 10 mM)
NF-kB SEAP reporter activity (RAW-Dual [3]; agonist: LPS (TLR4) 0.1 ug/mL): 0.273
NF-kB SEAP reporter activity (RAW-Dual [3]; [4]): 0.218
NF-kB SEAP reporter activity (RAW-Dual [3]; [5]): 0.0746
NF-kB SEAP reporter activity (RAW-Dual [3]; [6]): 0.121

CCOc1ccc(Cc2cc(C3OC(CO)C(O)C(O)C3O)ccc2Cl)cc1 (centres undefined)
NF-kB SEAP reporter activity (RAW-Dual [2]; [7]): 1.04
NF-kB SEAP reporter activity (RAW-Dual [2]; [8]): 1.03

CCOc1ccc(Cc2cc(C3OC(CO)C(O)C(O)C3O)ccc2Cl)cc1 (centres undefined) (library stock concentration (final ~1000-fold dilution): 10 mM)
NF-kB SEAP reporter activity (RAW-Dual [1]; agonist: LPS (TLR4) 0.1 ug/mL): 1.04
NF-kB SEAP reporter activity (RAW-Dual [1]; [4]): 1.2
NF-kB SEAP reporter activity (RAW-Dual [1]; [5]): 1.01
NF-kB SEAP reporter activity (RAW-Dual [1]; [6]): 1.1

CCC1=CC2CN(C1)Cc1c([nH]c3ccccc13)C(C(=O)OC)(c1cc3c(cc1OC)N(C)C1C(O)(C(=O)OC)C(OC(C)=O)C4(CC)C=CCN5CCC31C54)C2 (centres undefined) (library stock concentration (final ~1000-fold dilution): 10 mM)
NF-kB SEAP reporter activity (RAW-Dual [3]; agonist: LPS (TLR4) 0.1 ug/mL): 5.34
NF-kB SEAP reporter activity (RAW-Dual [3]; [4]): 0.35
NF-kB SEAP reporter activity (RAW-Dual [3]; [5]): 1.78
NF-kB SEAP reporter activity (RAW-Dual [3]; [6]): 1.95

CCC1(O)CC2CN(CCc3c([nH]c4ccccc34)C(C(=O)OC)(c3cc4c(cc3OC)N(C=O)C3C(O)(C(=O)OC)C(OC(C)=O)C5(CC)C=CCN6CCC43C65)C2)C1.O=S(=O)(O)O (centres undefined) (library stock concentration (final ~1000-fold dilution): 10 mM)
NF-kB SEAP reporter activity (RAW-Dual [1]; agonist: LPS (TLR4) 0.1 ug/mL): 5.34
NF-kB SEAP reporter activity (RAW-Dual [1]; [4]): 3.28
NF-kB SEAP reporter activity (RAW-Dual [1]; [5]): 1.99
NF-kB SEAP reporter activity (RAW-Dual [1]; [6]): 2.22

CCC1(O)CC2CN(CCc3c([nH]c4ccccc34)C(C(=O)OC)(c3cc4c(cc3OC)N(C=O)C3C(O)(C(=O)OC)C(OC(C)=O)C5(CC)C=CCN6CCC43C65)C2)C1.O=S(=O)(O)O (centres undefined)
NF-kB SEAP reporter activity (RAW-Dual [2]; [7]): 2.54
NF-kB SEAP reporter activity (RAW-Dual [2]; [8]): 2.37

CCC1(O)CC2CN(CCc3c([nH]c4ccccc34)C(C(=O)OC)(c3cc4c(cc3OC)N(C)C3C(O)(C(=O)OC)C(OC(C)=O)C5(CC)C=CCN6CCC43C65)C2)C1.O=S(=O)(O)O (centres undefined) (library stock concentration (final ~1000-fold dilution): 10 mM)
NF-kB SEAP reporter activity (RAW-Dual [3]; agonist: LPS (TLR4) 0.1 ug/mL): 5.91
NF-kB SEAP reporter activity (RAW-Dual [3]; [4]): 2.96
NF-kB SEAP reporter activity (RAW-Dual [3]; [5]): 1.48
NF-kB SEAP reporter activity (RAW-Dual [3]; [6]): 1.94

CCC1=CC2CN(C1)Cc1c([nH]c3ccccc13)C(C(=O)OC)(c1cc3c(cc1OC)N(C)C1C(O)(C(=O)OC)C(OC(C)=O)C4(CC)C=CCN5CCC31C54)C2 (centres undefined)
NF-kB SEAP reporter activity (RAW-Dual [2]; [9]): 2.47
NF-kB SEAP reporter activity (RAW-Dual [2]; [10]): 2.6

CCC1(O)CC2CN(CCc3c([nH]c4ccccc34)C(C(=O)OC)(c3cc4c(cc3OC)N(C)C3C(O)(C(=O)OC)C(OC(C)=O)C5(CC)C=CCN6CCC43C65)C2)C1.O=S(=O)(O)O (centres undefined)
NF-kB SEAP reporter activity (RAW-Dual [2]; [9]): 2.51
NF-kB SEAP reporter activity (RAW-Dual [2]; [10]): 2.53
